Results published in ChEMBL document CHEMBL1961873, “Compounds: GSK PKIS; Assays: Nanosyn kinase panel” (2012).

Assays:
[1] = target: T1, Serine/threonine-protein kinase Nek9 (Homo sapiens) (UniProt Q8TD19); settings: at 1 µM;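 further: each value is a mean percent inhibition of NEK9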
T1 sequence (whole entry): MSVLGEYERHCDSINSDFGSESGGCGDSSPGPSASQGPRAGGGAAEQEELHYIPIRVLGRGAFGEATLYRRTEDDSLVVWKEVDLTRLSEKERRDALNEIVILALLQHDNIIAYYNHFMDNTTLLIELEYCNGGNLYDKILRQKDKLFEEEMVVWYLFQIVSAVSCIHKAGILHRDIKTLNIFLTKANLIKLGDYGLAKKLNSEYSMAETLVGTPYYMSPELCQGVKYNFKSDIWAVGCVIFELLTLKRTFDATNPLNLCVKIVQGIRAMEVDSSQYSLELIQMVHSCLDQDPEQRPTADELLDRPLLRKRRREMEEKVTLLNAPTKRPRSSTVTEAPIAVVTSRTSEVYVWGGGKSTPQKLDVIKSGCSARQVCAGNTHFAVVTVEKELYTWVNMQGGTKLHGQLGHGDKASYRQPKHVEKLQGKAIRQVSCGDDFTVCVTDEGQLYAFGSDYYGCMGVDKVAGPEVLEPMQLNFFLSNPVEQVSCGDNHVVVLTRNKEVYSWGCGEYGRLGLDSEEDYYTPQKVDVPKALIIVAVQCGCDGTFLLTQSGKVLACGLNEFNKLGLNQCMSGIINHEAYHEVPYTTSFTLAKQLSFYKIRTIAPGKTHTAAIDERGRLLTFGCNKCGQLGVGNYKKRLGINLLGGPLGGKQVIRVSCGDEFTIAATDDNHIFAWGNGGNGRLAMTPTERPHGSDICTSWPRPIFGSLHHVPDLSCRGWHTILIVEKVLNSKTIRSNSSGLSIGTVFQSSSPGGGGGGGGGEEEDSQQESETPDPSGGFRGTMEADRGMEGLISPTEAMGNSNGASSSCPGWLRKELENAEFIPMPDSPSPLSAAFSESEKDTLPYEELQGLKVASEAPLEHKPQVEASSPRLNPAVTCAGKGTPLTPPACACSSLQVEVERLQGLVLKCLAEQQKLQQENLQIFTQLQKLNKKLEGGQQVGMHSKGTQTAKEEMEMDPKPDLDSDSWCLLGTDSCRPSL

[2] = target: Serine/threonine-protein kinase PLK1 (Homo sapiens) (UniProt P53350); settings: at 0.1 µM
[3] = target: Serine/threonine-protein kinase PLK1 (Homo sapiens) (UniProt P53350); settings: at 1 µM
[4] = target: T2, Dual specificity protein kinase TTK (Homo sapiens) (UniProt P33981); settings: at 0.1 µM
T2 sequence (whole entry): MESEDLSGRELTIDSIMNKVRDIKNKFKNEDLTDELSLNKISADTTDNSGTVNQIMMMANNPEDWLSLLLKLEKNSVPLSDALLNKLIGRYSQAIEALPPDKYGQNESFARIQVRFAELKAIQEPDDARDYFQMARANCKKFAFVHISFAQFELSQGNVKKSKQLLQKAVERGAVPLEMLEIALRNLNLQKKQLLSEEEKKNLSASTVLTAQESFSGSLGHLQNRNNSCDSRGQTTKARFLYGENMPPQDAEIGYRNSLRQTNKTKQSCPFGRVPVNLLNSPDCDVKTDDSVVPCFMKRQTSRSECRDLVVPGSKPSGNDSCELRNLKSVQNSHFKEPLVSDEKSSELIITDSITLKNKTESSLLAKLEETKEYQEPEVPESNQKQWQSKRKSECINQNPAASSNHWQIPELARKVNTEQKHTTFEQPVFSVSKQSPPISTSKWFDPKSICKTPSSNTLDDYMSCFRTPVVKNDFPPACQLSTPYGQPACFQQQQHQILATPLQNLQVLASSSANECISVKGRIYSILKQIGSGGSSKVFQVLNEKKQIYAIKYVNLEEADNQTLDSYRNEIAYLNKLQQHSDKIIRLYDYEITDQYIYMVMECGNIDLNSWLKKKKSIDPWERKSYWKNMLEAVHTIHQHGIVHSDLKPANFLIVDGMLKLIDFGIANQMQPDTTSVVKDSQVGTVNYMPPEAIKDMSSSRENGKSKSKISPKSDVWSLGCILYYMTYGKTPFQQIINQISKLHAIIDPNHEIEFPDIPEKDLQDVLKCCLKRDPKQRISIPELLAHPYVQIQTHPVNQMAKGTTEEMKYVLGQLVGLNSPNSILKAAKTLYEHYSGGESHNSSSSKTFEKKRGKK

[5] = tested on: T3, Receptor-type tyrosine-protein kinase FLT3 (Homo sapiens), P36888 [D835Y]; settings: at 1 µM
T3 sequence (whole entry): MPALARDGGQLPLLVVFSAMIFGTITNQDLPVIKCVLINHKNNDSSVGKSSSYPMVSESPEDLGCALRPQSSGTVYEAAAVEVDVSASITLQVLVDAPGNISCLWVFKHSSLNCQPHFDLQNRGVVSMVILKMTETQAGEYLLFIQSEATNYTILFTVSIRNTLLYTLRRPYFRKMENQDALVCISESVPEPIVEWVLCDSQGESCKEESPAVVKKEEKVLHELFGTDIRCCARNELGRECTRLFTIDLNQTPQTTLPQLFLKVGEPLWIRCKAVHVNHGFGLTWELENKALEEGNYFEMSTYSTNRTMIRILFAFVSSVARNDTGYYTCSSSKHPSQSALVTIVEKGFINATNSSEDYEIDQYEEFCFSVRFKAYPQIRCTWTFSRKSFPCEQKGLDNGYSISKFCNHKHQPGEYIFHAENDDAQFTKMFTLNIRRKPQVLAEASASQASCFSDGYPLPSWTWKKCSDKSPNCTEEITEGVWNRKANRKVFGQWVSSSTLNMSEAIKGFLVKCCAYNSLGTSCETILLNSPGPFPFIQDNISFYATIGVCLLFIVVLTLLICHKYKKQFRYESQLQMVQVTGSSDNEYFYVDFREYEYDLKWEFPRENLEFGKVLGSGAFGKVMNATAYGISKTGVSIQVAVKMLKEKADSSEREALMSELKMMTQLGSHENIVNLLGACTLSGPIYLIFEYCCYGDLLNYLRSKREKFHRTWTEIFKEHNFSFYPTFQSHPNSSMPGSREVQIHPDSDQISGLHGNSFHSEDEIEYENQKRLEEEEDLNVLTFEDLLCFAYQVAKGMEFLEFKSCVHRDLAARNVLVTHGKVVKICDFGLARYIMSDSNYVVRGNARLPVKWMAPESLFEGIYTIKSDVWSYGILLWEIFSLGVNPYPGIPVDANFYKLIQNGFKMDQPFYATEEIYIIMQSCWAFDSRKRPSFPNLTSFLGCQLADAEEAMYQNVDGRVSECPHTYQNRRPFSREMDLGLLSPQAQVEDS

[6] = target: Vascular endothelial growth factor receptor 3 (Homo sapiens) (UniProt P35916); settings: at 0.1 µM
[7] = target: Vascular endothelial growth factor receptor 3 (Homo sapiens) (UniProt P35916); settings: at 1 µM
[8] = target: Macrophage colony-stimulating factor 1 receptor (Homo sapiens) (UniProt P07333); settings: at 0.1 µM
[9] = target: Macrophage colony-stimulating factor 1 receptor (Homo sapiens) (UniProt P07333); settings: at 1 µM
[10] = target: Tyrosine-protein kinase Fyn (Homo sapiens) (UniProt P06241); settings: at 0.1 µM
[11] = target: Tyrosine-protein kinase Fyn (Homo sapiens) (UniProt P06241); settings: at 1 µM
[12] = target: Tyrosine-protein kinase HCK (Homo sapiens) (UniProt P08631); settings: at 0.1 µM
[13] = target: Tyrosine-protein kinase HCK (Homo sapiens) (UniProt P08631); settings: at 1 µM
[14] = target: Insulin-like growth factor 1 receptor (Homo sapiens) (UniProt P08069); settings: at 0.1 µM
[15] = target: Insulin-like growth factor 1 receptor (Homo sapiens) (UniProt P08069); settings: at 1 µM
[16] = target: Insulin receptor (Homo sapiens) (UniProt P06213); settings: at 0.1 µM
[17] = target: Insulin receptor (Homo sapiens) (UniProt P06213); settings: at 1 µM
[18] = target: Insulin receptor-related protein (Homo sapiens) (UniProt P14616); settings: at 0.1 µM
[19] = target: Insulin receptor-related protein (Homo sapiens) (UniProt P14616); settings: at 1 µM
[20] = target: T4, Tyrosine-protein kinase ITK/TSK (Homo sapiens) (UniProt Q08881); settings: at 0.1 µM;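 further: mean percent inhibition of ITK from the GSK PKIS screen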
T4 sequence (whole entry): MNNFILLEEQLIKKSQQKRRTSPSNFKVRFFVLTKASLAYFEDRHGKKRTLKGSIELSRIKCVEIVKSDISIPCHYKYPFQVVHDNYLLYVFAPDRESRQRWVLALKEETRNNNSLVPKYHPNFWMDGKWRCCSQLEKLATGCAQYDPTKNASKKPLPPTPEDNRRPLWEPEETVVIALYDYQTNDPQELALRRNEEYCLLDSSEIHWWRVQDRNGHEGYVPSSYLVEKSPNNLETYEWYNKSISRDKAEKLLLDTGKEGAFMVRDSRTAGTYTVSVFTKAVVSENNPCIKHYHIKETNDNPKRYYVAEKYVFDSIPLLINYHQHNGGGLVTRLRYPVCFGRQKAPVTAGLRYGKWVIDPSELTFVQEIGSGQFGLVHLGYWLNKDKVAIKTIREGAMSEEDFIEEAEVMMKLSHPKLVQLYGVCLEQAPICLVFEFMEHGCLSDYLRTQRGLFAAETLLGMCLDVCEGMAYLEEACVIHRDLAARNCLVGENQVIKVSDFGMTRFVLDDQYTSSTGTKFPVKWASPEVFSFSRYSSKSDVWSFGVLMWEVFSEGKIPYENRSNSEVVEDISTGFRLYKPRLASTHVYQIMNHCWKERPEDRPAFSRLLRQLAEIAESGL

Chain of Tyrosine-protein kinase HCK (Homo sapiens) (P08631 2-526 limits assumed): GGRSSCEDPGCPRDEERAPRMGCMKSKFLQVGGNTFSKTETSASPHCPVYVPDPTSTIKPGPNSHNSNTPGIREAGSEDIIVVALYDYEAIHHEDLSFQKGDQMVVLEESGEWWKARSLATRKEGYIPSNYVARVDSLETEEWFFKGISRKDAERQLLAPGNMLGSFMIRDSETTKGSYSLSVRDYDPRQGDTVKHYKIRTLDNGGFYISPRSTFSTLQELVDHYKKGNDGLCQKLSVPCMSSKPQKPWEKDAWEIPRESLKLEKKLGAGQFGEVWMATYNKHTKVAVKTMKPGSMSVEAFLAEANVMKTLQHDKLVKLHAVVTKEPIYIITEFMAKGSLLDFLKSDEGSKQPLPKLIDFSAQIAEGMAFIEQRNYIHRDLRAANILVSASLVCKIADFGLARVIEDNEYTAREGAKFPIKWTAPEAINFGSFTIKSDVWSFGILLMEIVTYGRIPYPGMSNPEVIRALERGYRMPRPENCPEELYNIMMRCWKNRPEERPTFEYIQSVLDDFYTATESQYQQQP
Chain of Vascular endothelial growth factor receptor 3 (Homo sapiens) (P35916 whole entry): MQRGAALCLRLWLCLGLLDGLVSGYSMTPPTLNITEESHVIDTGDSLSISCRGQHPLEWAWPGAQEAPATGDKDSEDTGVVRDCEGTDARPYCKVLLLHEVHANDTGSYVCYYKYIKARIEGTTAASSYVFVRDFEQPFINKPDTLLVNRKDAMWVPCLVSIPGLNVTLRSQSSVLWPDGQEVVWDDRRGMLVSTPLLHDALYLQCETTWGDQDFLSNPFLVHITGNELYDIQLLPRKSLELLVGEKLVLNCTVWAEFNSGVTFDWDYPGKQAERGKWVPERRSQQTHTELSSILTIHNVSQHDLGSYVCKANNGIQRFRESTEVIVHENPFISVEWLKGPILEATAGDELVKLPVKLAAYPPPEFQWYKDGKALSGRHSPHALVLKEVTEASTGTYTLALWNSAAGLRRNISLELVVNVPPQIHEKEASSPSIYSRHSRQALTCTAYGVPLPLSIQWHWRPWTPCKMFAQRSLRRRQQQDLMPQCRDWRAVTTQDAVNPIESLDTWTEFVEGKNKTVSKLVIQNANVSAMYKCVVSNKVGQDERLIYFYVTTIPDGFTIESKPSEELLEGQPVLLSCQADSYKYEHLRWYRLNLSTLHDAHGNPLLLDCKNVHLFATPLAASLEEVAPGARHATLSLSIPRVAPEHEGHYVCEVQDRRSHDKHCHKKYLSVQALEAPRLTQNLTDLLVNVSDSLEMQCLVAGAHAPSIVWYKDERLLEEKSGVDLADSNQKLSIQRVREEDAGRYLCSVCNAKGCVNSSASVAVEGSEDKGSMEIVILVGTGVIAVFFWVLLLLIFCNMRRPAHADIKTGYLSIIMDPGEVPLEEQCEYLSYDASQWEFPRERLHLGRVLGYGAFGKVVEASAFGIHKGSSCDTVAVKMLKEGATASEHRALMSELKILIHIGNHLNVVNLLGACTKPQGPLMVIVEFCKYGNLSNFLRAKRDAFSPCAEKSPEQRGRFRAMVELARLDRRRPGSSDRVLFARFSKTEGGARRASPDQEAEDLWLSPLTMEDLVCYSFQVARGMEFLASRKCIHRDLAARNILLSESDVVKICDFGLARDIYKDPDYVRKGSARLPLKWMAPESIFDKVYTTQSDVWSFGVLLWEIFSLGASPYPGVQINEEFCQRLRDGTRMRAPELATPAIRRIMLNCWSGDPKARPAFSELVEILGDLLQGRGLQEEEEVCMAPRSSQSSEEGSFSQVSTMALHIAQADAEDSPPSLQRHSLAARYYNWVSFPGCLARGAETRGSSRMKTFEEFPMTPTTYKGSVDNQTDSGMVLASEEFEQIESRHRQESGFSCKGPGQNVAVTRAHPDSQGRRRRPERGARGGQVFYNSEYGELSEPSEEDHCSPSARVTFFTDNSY
Chain of Serine/threonine-protein kinase PLK1 (Homo sapiens) (P53350 whole entry): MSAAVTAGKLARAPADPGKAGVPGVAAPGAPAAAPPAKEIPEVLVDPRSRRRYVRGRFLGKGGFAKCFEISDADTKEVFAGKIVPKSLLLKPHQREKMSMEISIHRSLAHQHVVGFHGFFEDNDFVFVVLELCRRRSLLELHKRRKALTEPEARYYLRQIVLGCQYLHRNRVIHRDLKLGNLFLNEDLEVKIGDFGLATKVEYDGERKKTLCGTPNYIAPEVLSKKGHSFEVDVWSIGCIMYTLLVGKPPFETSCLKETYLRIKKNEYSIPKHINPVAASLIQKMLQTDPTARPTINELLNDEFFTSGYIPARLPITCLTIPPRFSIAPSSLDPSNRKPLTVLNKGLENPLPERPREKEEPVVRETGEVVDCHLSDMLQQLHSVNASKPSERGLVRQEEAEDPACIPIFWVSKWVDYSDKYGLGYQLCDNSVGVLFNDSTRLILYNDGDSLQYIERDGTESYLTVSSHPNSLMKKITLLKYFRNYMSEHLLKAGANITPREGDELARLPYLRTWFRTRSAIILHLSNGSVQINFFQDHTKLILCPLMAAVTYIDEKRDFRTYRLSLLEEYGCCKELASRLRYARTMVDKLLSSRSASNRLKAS
Chain of Insulin receptor (Homo sapiens) (P06213 28-758 limits assumed): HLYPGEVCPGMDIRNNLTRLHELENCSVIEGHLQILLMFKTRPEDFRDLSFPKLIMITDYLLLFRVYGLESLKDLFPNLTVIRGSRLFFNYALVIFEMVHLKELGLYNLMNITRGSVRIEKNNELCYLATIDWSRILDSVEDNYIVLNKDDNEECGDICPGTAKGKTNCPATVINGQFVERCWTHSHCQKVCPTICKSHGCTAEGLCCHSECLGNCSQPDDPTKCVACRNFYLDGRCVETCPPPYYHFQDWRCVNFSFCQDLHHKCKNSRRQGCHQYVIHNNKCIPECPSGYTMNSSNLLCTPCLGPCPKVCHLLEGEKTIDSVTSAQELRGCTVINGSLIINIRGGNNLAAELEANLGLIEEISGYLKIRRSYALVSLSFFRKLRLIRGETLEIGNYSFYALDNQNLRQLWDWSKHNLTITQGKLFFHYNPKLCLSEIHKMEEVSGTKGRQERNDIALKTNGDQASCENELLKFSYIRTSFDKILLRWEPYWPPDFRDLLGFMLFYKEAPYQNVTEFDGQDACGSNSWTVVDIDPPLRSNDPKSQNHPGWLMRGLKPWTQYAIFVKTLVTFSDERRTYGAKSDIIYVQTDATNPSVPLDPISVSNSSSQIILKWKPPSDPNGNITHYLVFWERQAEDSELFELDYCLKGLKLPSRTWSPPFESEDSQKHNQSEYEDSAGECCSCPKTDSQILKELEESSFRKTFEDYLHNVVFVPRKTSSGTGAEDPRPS
Chain of Insulin receptor (Homo sapiens) (P06213 763-1382 limits assumed): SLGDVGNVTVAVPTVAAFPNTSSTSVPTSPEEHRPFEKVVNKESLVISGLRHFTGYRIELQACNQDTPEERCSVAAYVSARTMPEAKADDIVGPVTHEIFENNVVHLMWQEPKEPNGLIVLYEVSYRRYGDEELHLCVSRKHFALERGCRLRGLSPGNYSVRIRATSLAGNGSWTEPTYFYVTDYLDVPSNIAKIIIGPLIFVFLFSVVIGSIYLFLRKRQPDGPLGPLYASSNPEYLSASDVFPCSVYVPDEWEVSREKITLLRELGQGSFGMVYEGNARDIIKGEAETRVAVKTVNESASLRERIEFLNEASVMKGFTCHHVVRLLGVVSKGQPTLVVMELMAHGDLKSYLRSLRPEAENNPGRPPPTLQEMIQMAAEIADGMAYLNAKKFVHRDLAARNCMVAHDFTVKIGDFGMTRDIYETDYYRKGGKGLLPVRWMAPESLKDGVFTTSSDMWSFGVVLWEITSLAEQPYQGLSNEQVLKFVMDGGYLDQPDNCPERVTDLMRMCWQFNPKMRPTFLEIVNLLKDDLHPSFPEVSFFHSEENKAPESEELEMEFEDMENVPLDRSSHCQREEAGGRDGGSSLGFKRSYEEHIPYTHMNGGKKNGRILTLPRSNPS
Chain of Tyrosine-protein kinase Fyn (Homo sapiens) (P06241 2-537 limits assumed): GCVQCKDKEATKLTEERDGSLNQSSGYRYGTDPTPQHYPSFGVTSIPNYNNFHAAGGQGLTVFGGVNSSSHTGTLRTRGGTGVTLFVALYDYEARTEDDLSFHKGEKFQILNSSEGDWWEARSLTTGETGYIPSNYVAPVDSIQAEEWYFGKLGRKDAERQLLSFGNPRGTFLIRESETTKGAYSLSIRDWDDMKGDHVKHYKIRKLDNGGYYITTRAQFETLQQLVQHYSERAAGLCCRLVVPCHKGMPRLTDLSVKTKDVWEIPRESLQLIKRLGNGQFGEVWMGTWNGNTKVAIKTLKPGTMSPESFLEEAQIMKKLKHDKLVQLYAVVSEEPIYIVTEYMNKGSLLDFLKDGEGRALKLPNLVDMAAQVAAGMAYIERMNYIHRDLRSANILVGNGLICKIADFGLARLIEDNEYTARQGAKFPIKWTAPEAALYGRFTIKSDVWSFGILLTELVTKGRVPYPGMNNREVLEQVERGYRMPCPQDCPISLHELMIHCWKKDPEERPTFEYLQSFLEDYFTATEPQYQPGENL

SMILES	inhibition [1]	inhibition [2]	inhibition [3]	inhibition [4]	inhibition [5]	inhibition [6]	inhibition [7]	inhibition [8]	inhibition [9]	inhibition [10]	inhibition [11]	inhibition [12]	inhibition [13]	inhibition [14]	inhibition [15]	inhibition [16]	inhibition [17]	inhibition [18]	inhibition [19]	inhibition [20]
O=C(Nc1n[nH]c2nc(-c3ccc(O)cc3)c(Br)cc12)C1CC1	13.2%	6.21%	5.59%	10.2%	27.1%	18.3%	60.9%	3.87%	6.92%	5.98%	14.5%	12.2%	28.4%	5.22%	5.83%	7.55%	6.22%	1.99%	1.59%	2.89%
CS(=O)(=O)CCNCc1ccc(-c2ccc3ncnc(Nc4ccc(OCc5ccccc5)c(Br)c4)c3c2)o1	5.79%	3.69%	3.81%	11.1%	-0.11%	-7.55%	-9.98%	-1.9%	6.06%	-0.04%	1.37%	7.33%	10.2%	–	-5.4%	2.87%	1.17%	2.56%	2.95%	-4.12%
c1ccc(Oc2ccc(Nc3ncc(-c4ccccc4)o3)cc2)cc1	2.53%	1.36%	1.6%	2.58%	1.21%	3.08%	1.93%	–	2.76%	0.57%	2.97%	3.85%	5.01%	1.77%	2.01%	4.11%	2.94%	-1.75%	1.99%	0.89%
Clc1ccc(CNc2nccc(-c3cnn4ncccc34)n2)cc1	-2.99%	2.4%	2.85%	0.13%	2.01%	-1.51%	1.12%	1.45%	10.5%	-1.29%	0.07%	5.97%	5.79%	2.48%	–	0.04%	1.97%	2.17%	2.19%	0%
COc1cc2ncn(-c3cc(OCc4cccs4)c(C(N)=O)s3)c2cc1OC	28.4%	–	–	4.76%	1.62%	-6.1%	34.7%	1.28%	11.7%	-2.3%	10.6%	4.48%	23.4%	-8.52%	-6.38%	-0.44%	2.03%	0.43%	1.63%	-1%
O=C(Nc1n[nH]c2cc(-c3ccccc3)ccc12)C1CC1	5.87%	5.16%	2.83%	5.95%	4.54%	16.2%	16.9%	4.54%	5.1%	1.14%	5.27%	8.61%	15.8%	10.5%	11.2%	3.96%	5.84%	2.53%	0.58%	1.56%
COc1ccc2ncn(-c3cc(O[C@H](C)c4ccccc4Cl)c(C(N)=O)s3)c2c1	83.7%	–	–	6.36%	2.74%	-5.28%	4.48%	3.05%	14.4%	-4.31%	-3.05%	5.34%	5.31%	–	-6.53%	0.89%	3.79%	2.92%	3.51%	-4.15%
COc1cc(N2CCN(C(C)C)CC2)ccc1Nc1nc(Nc2ccc(F)cc2C(=O)NC[C@@H](O)CO)c2cc[nH]c2n1	15.3%	9.77%	38%	74%	–	-9.16%	–	1.22%	0.02%	0.03%	-0.08%	3.99%	5%	80.6%	92.6%	110%	116%	26.6%	78%	-1.99%
COc1cc2ncn(-c3cc(OCCc4ccccc4)c(C(N)=O)s3)c2cc1OC	6.63%	–	–	1.17%	1.07%	1.49%	21%	-0.81%	4.7%	2.91%	2.86%	2.34%	11.2%	1.99%	2.07%	2.51%	0.56%	2.17%	2.64%	1.33%
Fc1ccc(-c2nc3n(c2-c2ccncc2)CCS3)cc1	6.52%	3.85%	4.09%	6.93%	-0.91%	-8.43%	–	0.95%	1.38%	0.03%	-3.64%	4.65%	7.02%	-2.12%	-4.05%	7.27%	5.39%	2.11%	1.09%	-1.96%
COc1ccc2cc(-c3c(-c4ccncc4)nc(-c4ccc(S(C)(=O)=O)cc4C)n3C)ccc2c1	18.2%	4.66%	4.49%	11.5%	-2.55%	4.4%	10.1%	0.81%	-1.08%	1.95%	7.37%	5.89%	13.1%	4.23%	3.79%	7.46%	5.18%	2.39%	2.25%	1.82%
CCC(=O)Nc1ccc(C)c(-c2ccc(C(=O)NCC3CC3)cc2)c1	10.2%	5.02%	4.61%	8.14%	3.02%	3.63%	-1.74%	-2.39%	2.95%	1.58%	4.1%	5.93%	4.04%	3.84%	1.32%	4.28%	5.36%	0%	1.59%	-0.06%
CNC(=O)c1cncc(/C=C/c2c(C)cccc2C)c1	2.51%	1.18%	0.2%	1.49%	5.46%	–	-8.92%	12%	44.4%	0.61%	29.6%	17.2%	58.9%	-3.76%	-5.13%	0.95%	4.95%	2.26%	1.08%	-3.14%
COc1cc2ncn(-c3cc(OCc4ccccc4C(F)(F)F)c(C(C)=O)s3)c2cc1OC	5.55%	20.5%	67.7%	6.18%	2.27%	3.53%	5.96%	0.38%	10.8%	1.85%	8.03%	5.79%	9.81%	-2.34%	1.09%	-1.39%	-0.63%	5%	3.18%	0.57%
